From PubChem BioAssay AID2284169 (EPA ToxCast) come the findings set out here.

Calls of active or inactive are those of the source. The calls were made as follows: active = hit-call score of the fitted dose curve at least 0.9, where 1 is the maximum; inactive = score below 0.9.

The AC50 is the concentration giving half of the maximal activity seen.

The target of this test is human Opioid Receptor NOP (ORL1) Agonism, OPRL1 (gene 4987) (UniProt P41146). Description: ERF_FR_GPCR_hOPRL1: Eurofins (ERF) G Protein-Coupled Receptor (GPCR) Radioligand Binding LeadHunter Assay for human Opioid Receptor NOP (ORL1) Agonism. As for the experimental part: ERF_FR_GPCR_hOPRL1 is a biochemical, single-readout assay that uses extracted gene-proteins in a cell-free assay. Measurements were taken 1 hour after chemical dosing in a 96-well plate. See NOP (ORL1) Human Opioid GPCR Binding (Agonist Radioligand) Assay, Cerep.ERF_FR_GPCR_hOPRL1 is an assay component calculated from the ERF_FR_GPCR_hOPRL1 assay. It is designed to measure radioligand binding using a type of binding reporter as detected by scintillation counting with radiometry technology.Data from the assay component ERF_FR_GPCR_hOPRL1 was analyzed at the assay endpoint, ERF_FR_GPCR_hOPRL1, in the positive analysis fitting direction relative to DMSO as the negative control and baseline of activity. Using a type of binding reporter, gain-of-signal activity can be used to understand changes in binding as they relate to gene OPRL1. To generalize the intended target to other relatable targets, this assay endpoint is annotated to the gpcr intended target family, where the subfamily is opioid.
Chain of human Opioid Receptor NOP (ORL1) Agonism, OPRL1 (gene 4987) (P41146 whole entry, looked up): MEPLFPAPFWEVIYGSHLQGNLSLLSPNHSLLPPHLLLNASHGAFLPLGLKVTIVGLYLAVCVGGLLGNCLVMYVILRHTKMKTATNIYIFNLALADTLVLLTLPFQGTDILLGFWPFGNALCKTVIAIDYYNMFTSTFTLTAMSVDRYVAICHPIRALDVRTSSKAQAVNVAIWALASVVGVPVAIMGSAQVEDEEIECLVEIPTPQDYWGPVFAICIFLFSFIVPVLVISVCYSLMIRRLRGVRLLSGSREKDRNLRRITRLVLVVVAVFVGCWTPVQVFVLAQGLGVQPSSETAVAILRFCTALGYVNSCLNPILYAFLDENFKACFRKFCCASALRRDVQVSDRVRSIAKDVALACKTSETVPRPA
Human cells are incubated for 60 minutes at room temprature with [3H]nociceptin ligand (0.1 nM) and Nociceptin as control inhibitor. Test Sample Requirements: Minimum for 1) Screen: 60 ul of 10 mM stock -OR- 1 mg (pre-weighed) for 10 uM final testing. 2) Dose Response: 90 ul of 10 mM stock -OR- 1 mg (pre-weighed) for a top concentration at 10 uM.
On to `COc1cc(/C=C/C(=O)CC(=O)/C=C/c2ccc(O)c(OC)c2)ccc1O`, for which the AC50 is 5 µM (active).

Take `COc1cc(CCC(=O)CC(=O)CCc2ccc(O)c(OC)c2)ccc1O`: the molecule was called inactive.

On to `O=C(/C=C/c1ccc(O)cc1)CC(=O)/C=C/c1ccc(O)cc1`, for which the AC50 was 3.86 µM (active).

As for `CCCCC[C@H](O)CC(=O)CCc1ccc(O)c(OC)c1`, the result was inactive.
